Where “and” joins values, the source holds several entries; their conditions need not be identical. Equal entries are not always repeated. Inconclusive results are not listed. Entries that show only a call come without a potency. Some compounds were tested as several samples or in several runs, with calls that do not always agree. Calls of active or inactive are those of the source. Calls come from the whole dose curve; as a rule, active = well fitted curve in the direction sought with a large enough effect in the repeat runs; inconclusive = weak or mixed curves; inactive = no such curve, though single readings can be large; an effect the other way counts as inactive or inconclusive.

Nuclear receptor subfamily 1 group I member 2 (Homo sapiens), sequence (O75469 whole entry, looked up): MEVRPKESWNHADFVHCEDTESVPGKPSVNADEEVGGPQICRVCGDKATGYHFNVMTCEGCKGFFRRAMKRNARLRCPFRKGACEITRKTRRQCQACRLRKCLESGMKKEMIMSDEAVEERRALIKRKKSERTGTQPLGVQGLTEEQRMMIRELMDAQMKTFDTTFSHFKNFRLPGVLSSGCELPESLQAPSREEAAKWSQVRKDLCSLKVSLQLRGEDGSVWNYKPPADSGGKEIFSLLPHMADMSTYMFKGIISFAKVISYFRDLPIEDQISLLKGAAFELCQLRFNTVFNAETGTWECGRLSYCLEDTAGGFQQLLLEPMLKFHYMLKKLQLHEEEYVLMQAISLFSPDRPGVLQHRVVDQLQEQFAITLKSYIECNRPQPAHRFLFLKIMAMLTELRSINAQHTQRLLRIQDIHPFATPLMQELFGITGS

Test system in the first assay: not listed separately
Description: Caspase-3/7 induction in HepG2 cells by small molecules, qHTS cell viability counter screen (AID 1346981). Note: nearly all actives have a fitted effect of over 30% in size. Note: potency is the fitted concentration of half-maximal effect. Conditions: CellTiter-Fluor fluorescence, 17 h; series mostly up to 92.4 µM. The essentials:
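Steps: seed 2,000 HepG2 cells per well; incubate 5 hr at 37 C; pin-add compounds in DMSO; incubate 16 hr; add CellTiter-Fluor; after 1 hr at 37 C and 5% CO2, read fluorescence.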
For `Cc1ccc(OP(=O)(Oc2ccc(C)cc2)Oc2ccc(C)cc2)cc1`, the Potency result is “inactive”. Same read-out and setting: then `O=C(O)C(F)(F)C(F)(F)C(F)(F)C(F)(F)C(F)(F)C(F)(F)C(F)(F)F`, with “inactive”; and `C#C[C@]1(O)CC[C@H]2[C@@H]3CCC4=CC(=O)CC[C@]4(C)[C@H]3CC[C@@]21C`, with “inactive”; and `CCOc1cc(C=O)ccc1O`, with “inactive”. On the same count and under the same terms, then `CCCCNC(=O)n1c(NC(=O)OC)nc2ccccc21`, with “inactive”; and `c1ccc(NNc2ccccc2)cc1`, with “inactive”; and `CC1(C)C(C=C(Cl)Cl)C1C(=O)OC(C#N)c1cccc(Oc2ccccc2)c1` (configuration not stated), with “inactive”. Still for that read-out and setting: then `N#CC(Br)Br`, with “inactive”; and `COc1ccc(C(CN(C)C)C2(O)CCCCC2)cc1` (configuration not stated), with “inactive”; and `C=CCN(CC=C)C(=O)C(Cl)Cl`, with “inactive”. On to `CCOC(=O)C(C)OC(=O)c1cc(Oc2ccc(C(F)(F)F)cc2Cl)ccc1[N+](=O)[O-]` (configuration not stated), for which the Potency entry is “inactive”. In the case of `CCCCC(CC)COC(=O)c1ccc(C(=O)OCC(CC)CCCC)c(C(=O)OCC(CC)CCCC)c1` (configuration not stated), the Potency entry was “inactive”. Same read-out and setting: to `Oc1c(Cl)c(Cl)c(Cl)c(Cl)c1Cl` belongs “inactive”; to `O=P(O)(O)CCCl`, “inactive”. The same measure, in the same setting: then `Nc1ccc(-c2ccccc2)cc1`, with “inactive”; and `Cc1ccc2c(c1N)C(=O)c1ccccc1C2=O`, with 30.3 µM (active) and 48.6 µM (active).

For the next assay, the target named is Nuclear receptor subfamily 1 group I member 2 (Homo sapiens) (UniProt O75469). Description: Human pregnane X receptor (PXR) small molecule agonists, qHTS assay (AID 1346982). Note: nearly all actives have a fitted effect of over 35% in size. Note: potency is the fitted concentration of half-maximal effect. The following applies: PXR-Luc HepG2, CYP3A4 luciferase reporter, 24 h; series mostly up to 92.4 µM. The essentials:
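Agonist mode qHTS: PXR-Luc HepG2 cells plated 5 hr before DMSO-dissolved compounds were pinned in, cultured 24 hr at 37 C, 5% CO2; ONE-Glo luminescence readout.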
Take `COP(=O)(OC)OC`: the Potency was 61.6 µM (active) and inactive.

As for `Cc1ccc(OP(=O)(Oc2ccc(C)cc2)Oc2ccc(C)cc2)cc1`, the Potency is 5.44 µM (active) and 13.7 µM (active). Same read-out and setting: then `CCC(C)(c1ccc(O)cc1)c1ccc(O)cc1`, with 12.2 µM (active) and 5.45 µM (active). The same measure, in the same setting: then `O=C(O)C(F)(F)C(F)(F)C(F)(F)C(F)(F)C(F)(F)C(F)(F)C(F)(F)F`, with “inactive”; and `c1ccc(-c2cccc(-c3ccccc3)c2)cc1`, with 61.8 µM (active) and 27.3 µM (active); and `CC(C)(OOC(C)(C)c1ccccc1)c1ccccc1`, with “inactive”. With `CCOc1cc(Oc2ccc(C(F)(F)F)cc2Cl)ccc1[N+](=O)[O-]`, the Potency was 27.6 µM (active) and 17.2 µM (active). The same measure, in the same setting: to `O=C(NC(=O)c1c(F)cccc1F)Nc1ccc(Cl)cc1` belongs 2.44 µM (active) and inactive; to `CCOCN(C(=O)CCl)c1c(C)cccc1CC`, 2.58 µM (active). The same measure, in the same setting: to `Nc1ccncc1` belongs “inactive”; to `Cc1ccccc1[N+](=O)[O-]`, “inactive”. Still for that read-out and setting: to `c1cc(OCC2CO2)ccc1Cc1ccc(OCC2CO2)cc1` (configuration not stated) belongs 68.9 µM (active) and 61.1 µM (active); to `O=Cc1ccco1`, “inactive”; to `CCOc1cc(C=O)ccc1O`, “inactive”.

For `Nc1ccc(Cl)c(Cl)c1`, the Potency entry is “inactive”. Same read-out and setting: then `CCC(CC)Nc1c([N+](=O)[O-])cc(C)c(C)c1[N+](=O)[O-]`, with 61.9 µM (active) and inactive. Same read-out and setting: to `COc1ccc(C=O)cc1` belongs “inactive”; to `CCCCNC(=O)n1c(NC(=O)OC)nc2ccccc21`, 60.8 µM (active); to `c1ccc(NNc2ccccc2)cc1`, “inactive and 48.6 µM (active)”. In the case of `CC1(C)C(C=C(Cl)Cl)C1C(=O)OC(C#N)c1cccc(Oc2ccccc2)c1` (configuration not stated), the Potency is 2.73 µM (active). The same measure, in the same setting: then `CCCCCCCCC(=O)NCc1ccc(O)c(OC)c1`, with 27.3 µM (active) and inactive. The same measure, in the same setting: to `Cc1c(COC(=O)[C@@H]2[C@H](/C=C(\Cl)C(F)(F)F)C2(C)C)cccc1-c1ccccc1` belongs 26.7 µM (active) and inactive; to `CC(C)c1ccc(CO)cc1`, “inactive”. As to `CCCCCCCCCCCOC(=O)c1ccccc1C(=O)OCCCCCCCCCCC`, the Potency result is “inactive”. Still for that read-out and setting: then `N#CC(Br)Br`, with “inactive”; and `COc1ccc(C(CN(C)C)C2(O)CCCCC2)cc1` (configuration not stated), with “inactive”. On the same count and under the same terms, then `C=CCN(CC=C)C(=O)C(Cl)Cl`, with “inactive”. The same measure, in the same setting: to `CCOC(=O)C(C)OC(=O)c1cc(Oc2ccc(C(F)(F)F)cc2Cl)ccc1[N+](=O)[O-]` (configuration not stated) belongs 30.5 µM (active); to `CCCCC(CC)COC(=O)c1ccc(C(=O)OCC(CC)CCCC)c(C(=O)OCC(CC)CCCC)c1` (configuration not stated), “inactive”. For `c1ccc(P(c2ccccc2)c2ccccc2)cc1`, the Potency was 55.5 µM (active) and 30.6 µM (active).

Take `Oc1c(Cl)c(Cl)c(Cl)c(Cl)c1Cl`: the Potency is 59.9 µM (active) and 54.5 µM (active). On the same count and under the same terms, then `Oc1cc(Cl)c(Cl)cc1Cl`, with 60.6 µM (active); and `NNC(=S)NN`, with “inactive”. Same read-out and setting: to `O=P(O)(O)CCCl` belongs “inactive”.

Regarding `Nc1ccc(-c2ccccc2)cc1`, the Potency was 28.1 µM (active) and 30.6 µM (active). Take `N#Cc1cc(Br)c(O)c(Br)c1`: the Potency was 68.5 µM (active) and inactive. Take `Cc1ccc2c(c1N)C(=O)c1ccccc1C2=O`: the Potency is 4.28 µM (active) and 1.93 µM (active).

The target of another assay is Nuclear receptor subfamily 1 group I member 2 (Rattus norvegicus) (UniProt Q9R1A7). As to the kind of experiment: Rat pregnane X receptor (rPXR) activation by small molecules, qHTS assay (AID 1346983). Note: nearly all actives have a fitted effect of over 20% in size. The following applies: rPXR luciferase reporter cells, One-Glo luminescence, 24 h; stronger effect = higher value. The essentials: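 Cell-based rPXR luciferase reporter assay, 2,000 cells per well, rested 5hr at 37 C before compound addition in DMSO, then 24 hr at 37 C. One-Glo reagent was added and luminescence read after 30 min at room temperature.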
Nuclear receptor subfamily 1 group I member 2 (Rattus norvegicus), sequence (Q9R1A7 whole entry, looked up): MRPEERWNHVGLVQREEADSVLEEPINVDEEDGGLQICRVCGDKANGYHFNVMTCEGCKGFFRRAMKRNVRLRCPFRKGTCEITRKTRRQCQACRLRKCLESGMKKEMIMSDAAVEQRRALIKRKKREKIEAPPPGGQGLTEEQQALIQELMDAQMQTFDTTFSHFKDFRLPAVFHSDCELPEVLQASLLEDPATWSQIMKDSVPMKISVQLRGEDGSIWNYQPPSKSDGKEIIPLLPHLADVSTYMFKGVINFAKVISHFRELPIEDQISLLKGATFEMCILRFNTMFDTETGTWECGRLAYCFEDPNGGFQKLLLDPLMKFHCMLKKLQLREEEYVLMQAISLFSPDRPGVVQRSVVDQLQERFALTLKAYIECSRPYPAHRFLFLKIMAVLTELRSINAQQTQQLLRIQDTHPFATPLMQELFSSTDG
For the compound `C#C[C@]1(O)CC[C@H]2[C@@H]3CCC4=CC(=O)CC[C@]4(C)[C@H]3CC[C@@]21C`, the max activation was 11.6% (inactive). Turning to `O=Cc1ccco1`, the max activation is -0.979% (inactive). Still for that read-out and setting: then `COc1ccc(C(CN(C)C)C2(O)CCCCC2)cc1` (configuration not stated), with -0.342% (inactive); and `Oc1cc(Cl)c(Cl)cc1Cl`, with -1.86% (inactive).

The values above are taken from PubChem BioAssay (Tox21).
